COUP-TFII inh: NR2F2 transcriptional activity inhibitors, primary screen, cell-based, luciferase reporter, HEK293T, luminescence; COUP transcription factor 2 (Homo sapiens), P24468; HEK293T NGFI-A luciferase reporter; inhibition, % at 8.6 µM; actives 0.7% (n = 370,000); AID 686940, 2013;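 active means inhibition above a per-plate cutoff, mean inhibition of test wells between control levels plus 3 SD, cut at about 38% in these data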;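 further: cells cotransfected with COUP-TFII expression vector driving the NGFI-A reporter; 0% = median of COUP-TF2 test wells and 100% = reporter-only cells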
Target sequence (P24468 whole entry, looked up): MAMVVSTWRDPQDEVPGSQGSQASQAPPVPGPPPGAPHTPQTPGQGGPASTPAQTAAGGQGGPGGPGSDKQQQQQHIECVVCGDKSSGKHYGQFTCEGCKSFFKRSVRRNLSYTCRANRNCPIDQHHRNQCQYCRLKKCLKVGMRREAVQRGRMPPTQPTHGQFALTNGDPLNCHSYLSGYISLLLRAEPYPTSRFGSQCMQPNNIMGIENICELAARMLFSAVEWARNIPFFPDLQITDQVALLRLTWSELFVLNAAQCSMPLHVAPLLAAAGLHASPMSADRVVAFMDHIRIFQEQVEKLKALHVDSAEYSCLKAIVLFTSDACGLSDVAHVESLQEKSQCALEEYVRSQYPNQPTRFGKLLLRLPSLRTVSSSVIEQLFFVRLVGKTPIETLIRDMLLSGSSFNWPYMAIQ
H9c2 protect: cardioprotection against H2O2-induced cell death, primary screen, uHTS, H9c2 cells, ATPLite luminescence | H9c2 cardiomyocytes, H2O2 injury protection, 2 h | protection from H2O2 cell death, % at 20 µM | actives 0.63% (n = 360,000);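 active means compounds giving at least 50% protection of heart cells from peroxide-induced death in the single-dose screen, raw or plate-pattern-corrected value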;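 further: 0% = DMSO wells with peroxide and 100% = DMSO wells without peroxide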
Jurkat NFkB inh: inhibitors of induced NF-kB luciferase reporter, primary screen, TCR NF-kB activation inhibitor project, cell-based, luminescence, uHTS; actives 0.53% (n = 330,000); Jurkat, PMA/ionomycin-induced NF-kB luciferase reporter; inhibition, % at 4 µM; AID 435003, 2010; in the data active means inhibition above about 50%
Gli-Sufu block: Gli-Sufu pathway antagonists, primary screen, luciferase luminescence, Sufu-KO-LIGHT cells, uHTS; Sufu-KO-LIGHT fibroblasts, Gli luciferase reporter luminescence; inhibition, % at 5 µM; actives 0.74% (n = 340,000); AID 588413, 2011;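 active means inhibition above about 55%, limit read from the data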;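 further: 0% = DMSO-treated cells and 100% = wells with medium but no cells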
697 NFkB inh: inhibitors of PMA/ionomycin-induced NF-kB reporter, 697 cells, primary screen, B-cell NF-kB inhibitor project, cell-based, luminescence, uHTS | 697 B-cell NF-kB luciferase reporter, 16 h | inhibition, % at 4 µM | actives 0.33% (n = 330,000); in the data active means inhibition above about 35%
TAG inh: inhibitors of triacylglycerol accumulation, primary screen, cell-based, uHTS, fluorescence, H9c2 | actives 0.66% (n = 230,000) | H9c2 cells, Nile Red lipid (TAG) fluorescence; cells loaded with 200 µM oleic acid | AID 651582, 2012 | inhibition, % at 12.5 µM;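 active means pattern-corrected inhibition of lipid staining of at least 50% with the nuclear-stain viability signal not falling by more than 50%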;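 further: 0% = DMSO wells and 100% = triacsin C control wells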
* hit, by the source's call; · = no result shown; ! = not active in a repeat. Most compounds without a hit are left out; they make up all but 2.6% or so of the library.

SMILES	COUP-TFII inh	H9c2 protect	Jurkat NFkB inh	Gli-Sufu block	697 NFkB inh	TAG inh
CC(C)(C)c1nn(-c2ccccc2)c2[nH]c(=O)c(CNCc3ccco3)cc12	10.3	79.0*	4.2	2.3	-3.6	17.5
Cc1ncc(CO)c2cc(C(=O)Nc3ccccc3Cl)c(=Nc3cccc(C(N)=O)c3)oc12	-2.8	61.3*	19.4	4.2	6.7	·
CCOC(=O)/C=C(\C)Sc1cc(O)c2ccccc2c1O	-15.4	-15.9	·	16.2	·	·
COc1cc(/C=C2\CC/C(=C\c3ccc(OCCO)c(OC)c3)C2=O)ccc1OCCO	-6.3	81.2*	-11.9	-7.8	7.8	8.4
COC(=O)[C@@]12CCCCC3=C1N(CCC3)C(=O)[C@H]2CC(=O)NCc1ccc(C)o1	-23.1	·	·	·	·	·
COc1ccc(-n2ncc3c(SCC(=O)OC(C)C)ncnc32)cc1	10.8	-9.1	·	·	·	-7.5
C=CC(=O)Nc1cccc(Nc2nc(N[C@H]3CC[C@H](N(C)C)CC3)nc3c2ncn3C(C)C)c1	·	2.8	·	75.9*	·	117.1
CC(=O)Oc1cc(C(=O)OCC(=O)NC23CC4CC(CC(C4)C2)C3)cc(OC(C)=O)c1OC(C)=O	2.6	83.8*	·	7.8	·	3.9
Cc1ccc2c(c1)C1CS(=O)(=O)N(Cc3ccc(F)cc3)CN1C2 (stereo not drawn)	25.8	·	·	·	·	·
c1nc(NCC2CCOC2)c2cc(-c3ccc4c(c3)OCO4)ccc2n1 (stereo not drawn)	-5.9	·	·	·	·	·
Cc1ccc(C(C)C)c(OCC(O)CN2CCc3ccccc3C2)c1 (stereo not drawn)	3.3	-21.7	-0.1	42.0	-14.1	-31.8
CC(CCN1CCC(C(O)(c2ccccc2)c2ccccc2)CC1)Oc1cccc(C(F)(F)F)c1 (stereo not drawn)	15.8	·	·	·	·	·
Fc1ccc(Cn2ccc3ccc(-c4ccc5ccn(Cc6ccc(F)cc6F)c5c4)cc32)c(F)c1	-24.1	·	·	·	·	·
COc1cccc(C(=O)Nc2cccc(-c3nnc(-c4ccco4)o3)c2)c1	12.4	113.3*	-4.5	-24.4	-30.0	20.2
Cc1ccc(C(=O)Nc2cccc(C(F)(F)F)c2)cc1NC(=O)c1csc(-c2ccncc2)n1	·	54.8*!	-1.7	40.0	-8.5	11.6
Oc1ccccc1C=NN1CCN(Cc2ccccc2)CC1	-13.1	·	·	·	·	·
CC(C)(C)OC(=O)NCCCCCNC(=O)c1[nH]cnc1C(=O)Nc1cc(Br)ccc1F	-9.1	63.9*	·	·	·	12.9
COc1cc(OC)cc(C(=O)NNC(=O)CCc2nc3ccccc3c(=O)[nH]2)c1	-6.7	56.1*	-9.8	3.3	18.6	-9.0
CCC(=O)Oc1ccc2c(C)cc(=O)oc2c1C	12.6	58.8*	-1.9	-2.1	-3.1	-14.1
COc1ccc(-n2c(C)cc(C(=O)CCl)c2C)cc1	13.8	-13.3	6.5	6.1	15.1	64.4*
COc1ccc(C(C(=O)NC2CCCC2)N(C(=O)c2snc(C(N)=O)c2N)c2cccc(O)c2)cc1 (stereo not drawn)	·	51.7*	-10.2	-20.4	0.1	·
COc1cccc(-c2nnc3sc(-c4ccccn4)nn23)c1	-9.0	88.0*	-21.6	-17.2	-32.3	·
Cn1c(SCc2ccc(C(C)(C)C)cc2)nnc1-c1ccco1	-16.7	·	·	·	·	·
O=C(COC(=O)c1ccc2ccccc2n1)Nc1cccc(S(=O)(=O)NC2=NCCCCC2)c1	-9.5	-5.6	-11.2	0.2	6.3	-12.4
C[C@@H]1C[C@H]2[C@@H](Cc3ccccc3)C(=O)N3[C@H](c4ccccc4)[C@H](C)C[C@H]3[C@@H](Cc3ccccc3)C(=O)N2[C@@H]1c1ccccc1	-5.7	·	·	·	·	·
SMILES	COUP-TFII inh	H9c2 protect	Jurkat NFkB inh	Gli-Sufu block	697 NFkB inh	TAG inh
CCCS(=O)(=O)c1c(S(=O)(=O)CCC)c2c(C)cccn2c1C(N)=O	1.9	2.7	11.8	0.6	-0.2	·
CCCCCCCCCCCCCC(=O)NO	9.8	78.1*	·	0.9	·	102.9
O=C(NCc1ccc2c(c1)OCO2)c1ccc(COc2cc(Cl)ccc2Cl)o1	-13.1	-18.2	2.3	-3.1	15.5	·
CC/C(C)=N\N=C\c1c(O)n(CC)c2cc(C3=NNC(=O)CC3)ccc12	·	61.0*	-0.4	1.1	4.6	12.0
CC(C)n1nc(C(=O)Nc2nc3ccccc3[nH]2)c2ccccc2c1=O	-8.6	59.6*	4.0	10.8	-2.8	15.8
O=C(Nc1ccc(F)cc1)OCc1cn(Cc2ccccc2)nn1	-8.7	·	·	·	·	·
Cc1cccc(NC(=O)C2CCCN2S(=O)(=O)c2cccnc2)c1C (stereo not drawn)	-2.7	·	·	·	·	·
COCCN1CCN(c2c3c(nc4cc(-c5cccc(F)c5)nn24)CCC3)CC1	-6.3	86.2*	-25.3	1.9	-24.8	32.2
Cc1cc(C)c(C)c(S(=O)(=O)N2CCC(C(=O)NNC(=O)c3ccccc3O)CC2)c1C	-6.6	66.4*	-0.8	-1.1	10.7	-5.9
OCCC(N1CCOCC1)C(O)(c1ccccc1)c1ccccc1 (stereo not drawn)	-4.3	·	·	·	·	·
Cc1nc2ccccc2c2c(N)c3ccccc3n12	16.9	65.7*	24.2	-6.5	20.3	-0.9
CCOc1ccc(OCCSc2nc3ccccc3[nH]2)cc1	-0.1	-21.8	5.0	5.7	-27.5	·
COC(=O)c1cc(-c2c(C)noc2C)c(=O)n2c1CCC2	-5.9	·	·	·	·	·
COc1cccc(OC)c1-c1nn2c(-c3ccco3)nnc2s1	-36.2	53.6*	-28.4	-16.3	-81.9	·
O=C(Nc1ccc(S(=O)(=O)N2CCCC2)cc1)c1cnccn1	12.2	-5.3	1.5	3.0	21.1	11.8
CCN(CC(=O)Nc1c(F)cccc1F)C(=O)Cc1n[nH]c(=O)c2ccccc12	7.3	59.8*	-3.8	1.0	12.2	-0.9
Cc1ccnc(SCc2cc(=O)c(OC(=O)c3ccc(C)c([N+](=O)[O-])c3)co2)n1	15.8	·	·	·	·	·
Cc1ccc(C(=O)N2CCN(Cc3nc4sc5c(c4c(=O)[nH]3)CCCC5)CC2)cc1	4.2	4.8	36.0	3.9	-8.2	·
CCCCCCCCCCCCCCCC[N+](C)(C)Cc1ccc(F)cc1	0.1	-18.2	·	40.4	·	109.1*

Source: PubChem (several laboratories)
